Assay results: PubChem BioAssay AID1159580 (chemical genetic matrix, 2015)
In all, about 5,500 compounds went through this assay and about 2,000 (36%) were called active. About 18% were inconclusive and are not listed. No stated cut-off is given here; in the data, active means normalized growth mostly below about 0.91 (no sharp cut-off); inconclusive means no clear call, values can overlap the other calls; inactive means mostly above about 0.92. This is one part of the list.

Test: chemical genetic growth profiling, strain panel (AID 1159580);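 further: tested at 20 µM; growth read once vehicle control cultures reached saturation at 30 °C; 1 = growth at the plate median or of vehicle wells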
Conditions: growth OD

Measured: normalized growth

O=C(O)C1=C[C@@H](O)[C@@H](O)[C@H](O)C1
inactive: S. cerevisiae deletion strains, locus YJR043C, strain POL32, stronger effect = lower value 1.02 | S. cerevisiae deletion strains, locus YJR066W, strain TOR1, stronger effect = lower value 0.928 | S. cerevisiae deletion strains, locus YJR075W, strain HOC1, stronger effect = lower value 1.01 | S. cerevisiae deletion strains, locus YKL009W, strain mrt4, stronger effect = lower value 1 | S. cerevisiae deletion strains, locus YKL068W, stronger effect = lower value 1 | S. cerevisiae deletion strains, locus YKL085W, strain MDH1 (second series), stronger effect = lower value 1.01 | S. cerevisiae deletion strains, locus YKL085W, strain MDH1, stronger effect = lower value 1.01 | S. cerevisiae deletion strains, locus YKL160W, strain elf1, stronger effect = lower value 0.987 | S. cerevisiae deletion strains, locus YKR001C, strain vps1, stronger effect = lower value 1.07 | S. cerevisiae deletion strains, locus YKR026C, strain gcn3, stronger effect = lower value 0.999 | S. cerevisiae deletion strains, locus YKR091W, strain srl3, stronger effect = lower value 0.969 | S. cerevisiae deletion strains, locus YLL001W, strain dnm1, stronger effect = lower value 0.995 | S. cerevisiae deletion strains, locus YLL026W, stronger effect = lower value 0.975 | S. cerevisiae deletion strains, locus YLL041C, strain sdh2, stronger effect = lower value 0.978 | S. cerevisiae deletion strains, locus YLR027C, strain aat2, stronger effect = lower value 0.996 | S. cerevisiae deletion strains, locus YLR039C, strain RIC1, stronger effect = lower value 1.1 | S. cerevisiae deletion strains, locus YLR058C, strain SHM2, stronger effect = lower value 1.01 | S. cerevisiae deletion strains, locus YLR102C, strain apc9, stronger effect = lower value 1.01 | S. cerevisiae deletion strains, locus YLR113W, strain HOG1, stronger effect = lower value 1.01 | S. cerevisiae deletion strains, locus YLR221C, strain rsa3, stronger effect = lower value 0.982 | S. cerevisiae deletion strains, locus YLR258W, strain gsy2, stronger effect = lower value 0.974 | S. cerevisiae deletion strains, locus YLR262C, strain YPT6 (second series), stronger effect = lower value 0.952 | S. cerevisiae deletion strains, locus YLR262C, strain YPT6, stronger effect = lower value 1.13 | S. cerevisiae deletion strains, locus YLR268W, strain sec22, stronger effect = lower value 1.05 | S. cerevisiae deletion strains, locus YLR320W, strain mms22, stronger effect = lower value 0.985 | S. cerevisiae deletion strains, locus YLR330W, strain CHS5, stronger effect = lower value 1.01 | S. cerevisiae deletion strains, locus YLR342W, strain FKS1 (second series), stronger effect = lower value 1.05 | S. cerevisiae deletion strains, locus YLR342W, strain FKS1, stronger effect = lower value 0.985 | S. cerevisiae deletion strains, locus YLR357W, strain rsc2, stronger effect = lower value 0.973 | S. cerevisiae deletion strains, locus YLR370C, strain arc18, stronger effect = lower value 0.994 | S. cerevisiae deletion strains, locus YLR371W, strain rom2, stronger effect = lower value 1.02 | S. cerevisiae deletion strains, locus YLR384C, strain iki3, stronger effect = lower value 0.979 | S. cerevisiae deletion strains, locus YLR418C, strain cdc73, stronger effect = lower value 0.986 | S. cerevisiae deletion strains, locus YML016C, strain PPZ1, stronger effect = lower value 1.02 | S. cerevisiae deletion strains, locus YML032C, strain rad52, stronger effect = lower value 0.993 | S. cerevisiae deletion strains, locus YML120C, strain ndi1, stronger effect = lower value 0.982 | S. cerevisiae deletion strains, locus YML124C, strain tub3, stronger effect = lower value 1 | S. cerevisiae deletion strains, locus YMR058W, strain fet3, stronger effect = lower value 0.973 | S. cerevisiae deletion strains, locus YMR078C, strain ctf18, stronger effect = lower value 1.01 | S. cerevisiae deletion strains, locus YMR125W, strain sto1, stronger effect = lower value 0.968 | S. cerevisiae deletion strains, locus YMR129W, stronger effect = lower value 0.986 | S. cerevisiae deletion strains, locus YMR205C, strain PFK2, stronger effect = lower value 0.984 | S. cerevisiae deletion strains, locus YMR223W, strain ubp8, stronger effect = lower value 0.987 | S. cerevisiae deletion strains, locus YMR231W, strain pep5, stronger effect = lower value 0.967 | S. cerevisiae deletion strains, locus YMR263W, strain SAP30, stronger effect = lower value 1.02 | S. cerevisiae deletion strains, locus YMR307W, strain GAS1, stronger effect = lower value 1.04 | S. cerevisiae deletion strains, locus YNL067W, strain RPL9B, stronger effect = lower value 1.01 | S. cerevisiae deletion strains, locus YNL071W, strain lat1, stronger effect = lower value 0.982 | S. cerevisiae deletion strains, locus YNL183C, strain NPR1, stronger effect = lower value 0.962 | S. cerevisiae deletion strains, locus YNL209W, strain ssb2, stronger effect = lower value 0.983 | S. cerevisiae deletion strains, locus YNL233W, strain BNI4, stronger effect = lower value 1.03 | S. cerevisiae deletion strains, locus YNL248C, strain rpa49, stronger effect = lower value 0.965 | S. cerevisiae deletion strains, locus YNL250W, strain rad50, stronger effect = lower value 1.03 | S. cerevisiae deletion strains, locus YNL271C, strain bni1, stronger effect = lower value 1.01 | S. cerevisiae deletion strains, locus YNL298W, strain CLA4, stronger effect = lower value 1.01 | S. cerevisiae deletion strains, locus YNL307C, strain MCK1, stronger effect = lower value 1.02 | S. cerevisiae deletion strains, locus YNL322C, strain KRE1 (second series), stronger effect = lower value 0.986 | S. cerevisiae deletion strains, locus YNR049C, strain mso1, stronger effect = lower value 0.989 | S. cerevisiae deletion strains, locus YNR052C, strain pop2, stronger effect = lower value 1.01 | S. cerevisiae deletion strains, locus YOL012C, strain htz1 0.985 | S. cerevisiae deletion strains, locus YOL147C, strain pex11, stronger effect = lower value 0.993 | S. cerevisiae deletion strains, locus YOR001W, strain rrp6, stronger effect = lower value 0.993 | S. cerevisiae deletion strains, locus YOR061W, strain CKA2, stronger effect = lower value 1.01 | S. cerevisiae deletion strains, locus YOR069W, strain VPS5, stronger effect = lower value 1.01 | S. cerevisiae deletion strains, locus YOR070C, strain gyp1, stronger effect = lower value 0.996 | S. cerevisiae deletion strains, locus YOR080W, strain dia2, stronger effect = lower value 0.99 | S. cerevisiae deletion strains, locus YOR083W, strain WHI5, stronger effect = lower value 0.982 | S. cerevisiae deletion strains, locus YOR106W, strain vam3, stronger effect = lower value 0.972 | S. cerevisiae deletion strains, locus YOR136W, strain idh2, stronger effect = lower value 1.01 | S. cerevisiae deletion strains, locus YOR144C, strain elg1, stronger effect = lower value 1 | S. cerevisiae deletion strains, locus YOR184W, strain ser1, stronger effect = lower value 1.02 | S. cerevisiae deletion strains, locus YOR231W, strain MKK1, stronger effect = lower value 0.981 | S. cerevisiae deletion strains, locus YOR265W, strain rbl2, stronger effect = lower value 0.977 | S. cerevisiae deletion strains, locus YOR270C, strain vph1, stronger effect = lower value 0.969 | S. cerevisiae deletion strains, locus YOR290C, strain snf2, stronger effect = lower value 0.988 | S. cerevisiae deletion strains, locus YOR316C, strain cot1, stronger effect = lower value 0.996 | S. cerevisiae deletion strains, locus YPL051W, strain arl3, stronger effect = lower value 0.977 | S. cerevisiae deletion strains, locus YPL078C, strain atp4, stronger effect = lower value 0.987 | S. cerevisiae deletion strains, locus YPL106C, strain sse1, stronger effect = lower value 0.973 | S. cerevisiae deletion strains, locus YPL240C, strain hsp82, stronger effect = lower value 0.989 | S. cerevisiae deletion strains, locus YPL241C, strain CIN2, stronger effect = lower value 1.01 | S. cerevisiae deletion strains, locus YPL256C, strain CLN2, stronger effect = lower value 0.978 | S. cerevisiae deletion strains, locus YPR119W, strain clb2, stronger effect = lower value 1 | S. cerevisiae deletion strains, locus YPR141C, strain kar3, stronger effect = lower value 1 | S. cerevisiae deletion strains, locus YPR163C, strain tif3, stronger effect = lower value 0.995 | S. cerevisiae deletion strains, locus YPR167C, strain met16, stronger effect = lower value 0.999 | S. cerevisiae deletion strains, strain wtn01, stronger effect = lower value 1.05 | S. cerevisiae strains, strain wild type, stronger effect = lower value 1.02
